CCT chaperon mod = cytosolic chaperonin activity modulation; purified chaperonin ATPase assay, HTRF ADP detection, 30 min; 0.3% of 360,000 active; activity change, % (concentration not given with the values), hits read low; AID 651819; in the data active means activity change below about -30%; further: on the % scale 0 is the no-effect control and ±100 the full control effect
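First, chaperonin was dispensed at 40 nM or 20 nM final depending on batch activity. Next, compounds were pinned at 76 uM and ATP added at 10 uM. After 30 min at 37 °C, ADP detection reagents ran 30 min at ambient temperature.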
ASM inhibitor = blocks human secretory acid sphingomyelinase | P17405 | placental ASM, HMU-PC fluorogenic substrate, 60 min | Potency, µM (doses to about 57.5 µM), inactives show top-dose activity change, negative = inhibition, actives largely listed as inhibitors | 0.006% of 340,000 active | AID 504937; further: potency means the concentration at half of the fitted maximal effect
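Steps: dispense placental human ASM, pin compound, wait 10 min at room temperature, add HMU-PC0 substrate at 9 uM final, incubate 60 min at 37 °C, add stop solution raising pH to 10, read fluorescence.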
12-LOX inh = inhibitors of human 12S-lipoxygenase ALOX12; 1.1% of 580,000 active; Potency, µM (titrated, usually from 108 µM), inactives show at the top dose activity change, negative = inhibition, most hits filed as inhibitors; purified 12hLO, xylenol orange hydroperoxide absorbance; further: potency means the concentration at half of the fitted maximal effect; on the % scale 0 is the no-effect control and ±100 the full control effect
Target sequence (P18054 whole entry, looked up): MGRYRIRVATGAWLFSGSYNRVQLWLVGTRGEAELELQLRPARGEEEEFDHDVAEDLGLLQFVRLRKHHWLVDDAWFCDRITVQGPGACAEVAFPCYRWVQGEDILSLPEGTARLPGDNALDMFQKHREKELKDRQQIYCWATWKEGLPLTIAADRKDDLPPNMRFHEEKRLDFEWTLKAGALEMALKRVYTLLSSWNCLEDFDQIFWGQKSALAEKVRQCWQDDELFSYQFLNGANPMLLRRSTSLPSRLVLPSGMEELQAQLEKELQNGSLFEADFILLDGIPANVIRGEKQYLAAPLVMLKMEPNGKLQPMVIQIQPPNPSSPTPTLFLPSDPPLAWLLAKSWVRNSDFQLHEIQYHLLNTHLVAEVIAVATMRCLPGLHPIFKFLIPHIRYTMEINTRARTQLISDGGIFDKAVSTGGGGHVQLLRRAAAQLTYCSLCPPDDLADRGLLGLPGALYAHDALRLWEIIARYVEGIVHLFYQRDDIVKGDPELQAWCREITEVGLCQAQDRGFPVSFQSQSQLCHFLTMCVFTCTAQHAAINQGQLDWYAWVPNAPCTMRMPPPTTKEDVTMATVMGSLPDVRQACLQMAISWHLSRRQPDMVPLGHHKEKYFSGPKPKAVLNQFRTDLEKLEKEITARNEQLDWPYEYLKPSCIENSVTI
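Hydroperoxide product was detected by ferrous iron/xylenol orange as the 573 to 405 nm absorbance ratio. Arachidonic acid at 40 uM (final) was turned over for 30 min at room temperature by 150 nM human 12hLO, pH 7.0 Hepes buffer, after 15 min compound preincubation.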
p53 reactivator = mutant p53 re-activation in reporter cells. AID 504706. H1299 p53-A138V BP100-luciferase reporter, luminescence, 24 h. 0.063% of 320,000 active. Potency, µM (top dose mostly 92.2 µM), without a hit: top-dose activity change, positive = activation, hits mostly activators; further: potency means the concentration at half of the fitted maximal effect; % of control where 0% means no effect; nearly all actives have a fitted effect of over 45% in size
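H1299 (p53-null), stable ts p53-A138V + BP100-Luc; 1000 cells/well, Opti-MEM/10% FBS; cpd 4 pt, 1:5; 24 h, 37 deg C, 5% CO2; detection reagent 10 min RT; luminescence.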
PINK1 modulator = PINK1 expression modulation. PINK1 immunofluorescence, high-content cytometry, 24 h. Potency, µM (titrated, usually from 76.6 µM), inactives show top-dose activation (PINK1 increase), actives largely listed as activators. 0.2% of 410,000 active. AID 624263; active means well fitted activation curve with a large enough effect; inconclusive means small, poorly fitted or top-dose-only effect; cell line not stated here; further: potency means the concentration at half of the fitted maximal effect; % of control where 0% means no effect; nearly all actives have a fitted effect of over 65% in size
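Stable cell line, 250 cells/well, 12 h attachment; compounds pinned at 5 concentrations, 24 h; CCCP control. Fixed with nuclear dye, primary antibodies 12 h at 10 degrees C, secondary plus cell stain; laser-scanning cytometer read.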
Mm-Cpn inhibitor = blocks the Methanococcus maripaludis chaperonin Mm-Cpn; purified Mm-Cpn ATPase, ADP Transcreener TR-FRET; Potency, µM (titrated, usually from 76.9 µM), without a hit: at the top dose activity, negative = inhibition, most hits filed as inhibitors; 0.031% of 330,000 active; AID 504842; further: potency means the concentration at half of the fitted maximal effect; on the % scale 0 is the no-effect control and ±100 the full control effect; nearly all actives have a fitted effect of over 80% in size
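Reaction buffer contained 30 mM Tris pH 7.4, 100 mM KCl, 5 mM MgCl2 and 1 mM DTT. Mm-CPN (25 nM final) hydrolysed 10 uM ATP over 30 min at 37°C; ADP was read by HTRF.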
Active calls of the source: *; ! = a repeat was not active; [ ] = remark or other dose. A selection: hits, their analogues and other compounds. The true share with any hit is near 1.4%. Unless noted, the call rests on the fitted dose curve; in most records, active means well fitted curve in the direction sought with a large enough effect; inconclusive means small, poorly fitted or top-dose-only effect, or another doubt; inactive means no such curve, though single readings can be large; an effect the other way counts as inactive or inconclusive.

What do the screens show for `CN1CC=C2C(C#N)=C(N)C(C#N)(C#N)[C@H](c3ccoc3)[C@H]2C1`?
CCT chaperon mod: -2.0; ASM inhibitor: inactive; p53 reactivator: 11.5%; PINK1 modulator: 39.8µM*; Mm-Cpn inhibitor: -8.5%

How did N#C/C(=C/c1ccc(N2CCOCC2)o1)c1nc2ccccc2[nH]1 do in these assays?
CCT chaperon mod: 0.0; ASM inhibitor: -7.0%; 12-LOX inh: inconclusive; PINK1 modulator: 25.1µM*; Mm-Cpn inhibitor: -9.0%

How did Fc1ccc(-n2nnc(-c3nccs3)n2)cc1 do in these assays?
CCT chaperon mod: -0.8; ASM inhibitor: 4.2%; 12-LOX inh: 11.2µM*; p53 reactivator: 5.6%; PINK1 modulator: -0.5%

Results for COc1ccc(Cl)cc1NC(=S)N(Cc1ccc(C(=O)O)cc1)Cc1ccc(OC)c(OC)c1 ?
CCT chaperon mod: 0.8; ASM inhibitor: 12.9%; 12-LOX inh: -28.1%; p53 reactivator: -3.3%; PINK1 modulator: 1.9%; Mm-Cpn inhibitor: 1.1%

Results for Cc1cc(S(=O)(=O)NCC(C)O)c(C)cc1Br (configuration not stated) ?
12-LOX inh: 0.4%

How did CCCn1cc(-c2ccncc2)cc1C(=O)NCc1cccc(F)c1 do in these assays?
12-LOX inh: 82.6%

What do the screens show for `Cn1c(=O)c2c(ncn2CCC(=O)NC2CCCCC2)n(C)c1=O`?
12-LOX inh: 25.5%

What do the screens show for `CCS(=O)(=O)N1CCc2cc(C(=O)CSc3ccc(F)cc3F)ccc21`?
12-LOX inh: 3.7%

What do the screens show for `Cc1cccc(N=C2NC(=O)/C(=C/C=C/c3ccco3)S2)c1`?
CCT chaperon mod: -3.1; ASM inhibitor: -24.2%; 12-LOX inh: 44.7µM*; p53 reactivator: 0.4%; PINK1 modulator: 9.3%; Mm-Cpn inhibitor: 0.0%

What do the screens show for `Cc1cc(=O)[nH]c(=S)n1-c1ccccc1`?
CCT chaperon mod: -34.1*; ASM inhibitor: 6.2%; 12-LOX inh: inconclusive; p53 reactivator: 6.1%; PINK1 modulator: 15.2%[38.3 µM]; Mm-Cpn inhibitor: 4.3%

What do the screens show for `Cc1cccc(N2CCN(C(=S)NCCc3ccccc3)CC2)c1C`?
CCT chaperon mod: -2.6; ASM inhibitor: -0.2%; 12-LOX inh: inconclusive; p53 reactivator: 22.4%; PINK1 modulator: inconclusive; Mm-Cpn inhibitor: 3.2%

Results for Cc1cc(NS(=O)(=O)c2ccc(NC(=O)COc3ccc(C#N)cc3)cc2)nc(C)n1 ?
CCT chaperon mod: -31.7*; ASM inhibitor: 2.0%; 12-LOX inh: 166.4%; p53 reactivator: 2.1%; PINK1 modulator: -0.8%; Mm-Cpn inhibitor: -2.7%

Results for CC(C)c1ccc(C(C)NC(=O)c2ccc(C(F)(F)F)nc2)cc1 (configuration not stated) ?
12-LOX inh: -2.7%

How did CCc1cccc(NC(=S)Nc2cccc3ccccc23)c1 do in these assays?
CCT chaperon mod: 0.8; ASM inhibitor: -0.5%; 12-LOX inh: 44.7µM*; p53 reactivator: -0.4%; PINK1 modulator: -0.7%; Mm-Cpn inhibitor: -4.2%

How did COc1ccc2cc(C3CC(c4ccco4)=NN3S(C)(=O)=O)c(Cl)nc2c1 (configuration not stated) do in these assays?
CCT chaperon mod: -1.4; ASM inhibitor: 1.1%; 12-LOX inh: 35.5µM*; p53 reactivator: -5.6%; PINK1 modulator: 2.6%; Mm-Cpn inhibitor: -1.4%

Results for CC(NC(=O)c1cc(-c2ccco2)nc2ccccc12)c1ccccc1 (configuration not stated) ?
12-LOX inh: 44.7µM*

Results for FC(F)Sc1ccc(NC(=S)NCCC2=CCCCC2)cc1 ?
12-LOX inh: 17.8µM*

How did Cc1ccc(NC(=O)C2=Cc3sc4c(c3CS2)CCCC4)cc1C do in these assays?
12-LOX inh: 7.08µM*

High-throughput results from PubChem.
